# Structures can show the parent of a compound that is named as a salt.
# Test system: thyroid hormone receptor (endogenous TRα and TRβ)
# Design: species or system GH3-TRE-Luc (rat pituitary); GH3-TRE-Luc luciferase reporter, antagonist mode against 1 nM T3, loss of signal, qHTS
# Details: read-out: Average AC50 (uM) GH3-TRE-Antag, antagonist mode, 1 nM T3, no GH3 cytotoxicity hit
row,SMILES,AC50
1,CC1(C)[C@H](C=C(Cl)Cl)[C@H]1C(=O)O[C@H](C#N)c1cccc(Oc2ccccc2)c1 [Cypermethrin],> 50 µM
2,"Nc1ccc(C(=O)OCCCOC(=O)c2ccc(N)cc2)cc1 [Propane-1,3-diyl bis(4-aminobenzoate)]",59.8 µM
3,"Oc1ccc(-c2ccc(O)cc2)cc1 [4,4'-Biphenyldiol]",34.2 µM
4,Cc1cc(CC(=O)O)c(C)n1-c1ccc(Cl)cc1 [Clopirac],38.5 µM
5,C[C@]12CCC(=O)C=C1C=C[C@@H]1[C@@H]2CC[C@@]2(C)[C@H]1CC[C@@]21CCC(=O)O1 [Canrenone],34.1 µM
6,O=C(c1ccc(F)cc1)C1CCN(CCn2c(=S)[nH]c3ccccc3c2=O)CC1 [Altanserin hydrochloride],46.6 µM
7,COC(=O)Nc1ccc(Cl)c(Cl)c1 [Swep],> 90 µM
8,CN(C)[C@@H]1C(O)=C(C(N)=O)C(=O)[C@@]2(O)C(O)=C3C(=O)c4c(O)ccc(Cl)c4[C@@](C)(O)[C@H]3C[C@@H]12 [Chlortetracycline hydrochloride],> 20 µM
9,"CNC(=O)Nc1ccc(Cl)c(Cl)c1 [N-(3,4-Dichlorophenyl)-N'-methylurea]",48.2 µM
10,CN(CC(=O)N1CCOCC1)Cc1c(Cl)cccc1NC(=O)c1ccccc1 [Fominoben hydrochloride],> 50 µM
11,CCN(Cc1cccc(S(=O)(=O)O)c1)c1ccc(C(=C2C=CC(=[N+](CC)Cc3cccc(S(=O)(=O)[O-])c3)C=C2)c2ccccc2)cc1 [FD&C Green No. 1],66.2 µM
12,"OCC#CCO [2-Butyne-1,4-diol]",58.8 µM
